The values below come from PubChem BioAssay AID602313 (National Center for Advancing Translational Sciences (NCATS), 2012).

About 760 (0.19%) of roughly 390,000 compounds were called active. Roughly 3% stayed inconclusive and do not appear here. For the sample, actives were picked, then their nearest neighbours and some compounds at random. Values without a mark were called inactive. Calls come from the whole dose curve; as a rule, active = well fitted inhibition curve with a large enough effect; inconclusive = small, poorly fitted or top-dose-only effect; inactive = flat fitted curve, though single readings scatter.
Potency is the fitted concentration of half-maximal effect.

The test can be described thus: qHTS for Inhibitors of Vif-A3F Interactions: qHTS. For activity, negative = active: % of control where 0% means no effect. Note: nearly all actives have a fitted effect of over 65% in size. The following applies: HeLa A3F-eYFP + Vif (tagged APOBEC3F with the HIV-1 protein that degrades it), YFP fluorescence increase; series mostly up to 46.1 µM; activity, negative = active: at the top concentration. From the text: The recent discovery and characterization of host restriction factors, which provide a potent defense to invading retroviruses, has provided new targets for antiviral drug development. APOBEC3G (A3G) and APOBEC3F (A3F) are potent cytidine deaminases that block HIV-1 replication; HIV-1 expresses the Vif protein, which counteracts A3G and A3F by binding to them and inducing their proteasomal degradation. The Vif-A3G and Vif-A3F interactions provide two potential targets for development of small molecules which can interfere with the ability of Vif to degrade A3G or A3F. […] To identify inhibitors that can interfere with Vif mediated degradation of A3G and A3F, we have developed Hela cell lines that stably express A3G or A3F tagged with eYFP at the C-terminal end (A3G-eYFP or A3F-eYFP, respectively) and Vif. In the absence of an inhibitor, Vif induces degradation of A3G-eYFP and A3F-eYFP, and the cells are not fluorescent. In the presence of an inhibitor, it is expected that Vif will be unable to degrade A3G-eYFP and/or A3F-eYFP, resulting in an increase in yellow fluorescence. In this assays Vif A3F was screened against the Molecular Library Small Molecule Repository (MLSMR). NIH Chemical Genomics Center [NCGC] NIH Molecular Libraries Probe Centers Network [MLPCN] MLPCN Grant: MH093245 Assay Submitter (PI): Vinay Pathak, National Cancer Institute
5 uL of 700 cells/well of A3F-YFP cells are dispensed into black, clear bottom plates. The plates are incubated overnight at 37 deg C. 23 nL of compounds are added by pintool. The plates are incubated overnight at 37 deg C and then read on the TTP Acumen (Ex 488/ Em 500-530).
(In qHTS, concentration-response curves come from the screen itself.)
`NS(=O)(=O)c1ccc(NC(=O)COc2ccc(S(=O)(=O)NC3CCCCC3)cc2)cc1`: the “activity, negative = active” value is 2.92%.
Same read-out and setting: with `Cc1ccc(Nc2c(-c3ccc(C)cc3)nc3cnccn23)cc1` the figure was -7.53%; with `Fc1ccc(CSc2nc(NCc3ccccc3)c3ccccc3n2)cc1`, 4.7%; with `O=C(NC1CC(=O)N(c2ccccc2)C1)c1ccco1` (stereo not given), 0.19%.
Same read-out and setting: next, `Cc1cccc(-c2nnc(SCC(=O)N3CCCc4ccccc43)o2)c1`: 4.4%.
The same measure, in the same setting: with `Cc1cc(C)cc(NC(c2nnc(-c3cccc(F)c3)o2)c2ccc(F)cc2Cl)c1` (stereo not given) the figure was -7.91%.
Turning to `COc1ccc(NC(=O)CSc2nccn2Cc2ccc3c(c2)OCO3)cc1`, the “activity, negative = active” value is 0.0796%.
For the compound `CCOc1ccc(N2CC(c3nc4ccccc4n3CCOc3ccc(OC)cc3)CC2=O)cc1` (stereo not given), the “activity, negative = active” value is 2.96%.
On the same count and under the same terms, with `CCc1cccc(CC)c1NC(=O)Cn1c(=O)c(-c2cc(C)ccc2NC(C)=O)nc2ccccc21` the figure was -4.89%.
On the same count and under the same terms, next, `CCn1cc2nc(SCc3cccc(F)c3)n(CCc3ccccc3)c(=O)c2n1`: 4.66%; `CCN1CCN(CCCNC(=O)c2cnn(-c3ccc(C)cc3C)c2C2CCN(C(=O)OC(C)(C)C)CC2)CC1`: 1.14%; `COc1ccc(-c2noc(CSc3nc(C)cc(=O)[nH]3)n2)cc1OC`: 0.209%.
Same read-out and setting: next, `Cc1ccc(S(=O)(=O)N(CC(=O)Nc2ccc(Cl)cc2Cl)c2ccccc2C)cc1`: -4.14%.
As for `O=C(COc1ccc(Cl)cc1)Nc1ccccc1OCc1cc(=O)n2ccccc2n1`, the “activity, negative = active” value is 0.587%.
Still for that read-out and setting: next, `Cc1nc2c(-c3ccccc3)c(C)nn2c(C)c1CCC(=O)NCCc1ccccc1`: -7.66%; `Cc1ccc(NC(=O)c2oc3ccc(S(=O)(=O)N4CCCCC4)cc3c2C)cc1Cl`: 0.769%.
On the same count and under the same terms, next, `O=C(Nc1cccc2c1N(C(=O)c1ccco1)CCC2)c1ccco1`: -2.72%.
Same read-out and setting: with `O=C1c2ccccc2S(=O)(=O)c2cc(N3CCN(c4ccccn4)CC3)ccc21` the figure was 2.17%; with `Cc1ccc(-c2cc(C(=O)Oc3ccccc3Cl)no2)cc1C`, -1.13%; with `CCOC(=O)c1cccc(NC(=O)c2cc(S(=O)(=O)N3CCCC(C)C3)cn2C)c1` (stereo not given), -5.21%.
Turning to `CCOc1ccc(N(Cc2ccccc2)C(=O)c2nc(S(C)(=O)=O)ncc2Cl)cc1`, the “activity, negative = active” value was 5.15%.
As for `N#CCSc1ccccc1NC(=O)CN1C(=O)NC(CCc2ccccc2)C1=O` (stereo not given), the Potency is 25.1 µM (active).
In the case of `CCOc1ccc(S(=O)(=O)Nc2ccc3oc4c(c3c2)CC(C)CC4)cc1` (stereo not given), the “activity, negative = active” value is -1.64%.
The same measure, in the same setting: with `COc1ccc(NC(=O)c2sc3nc(-c4cc5cccc(OC)c5oc4=O)[nH]c(=O)c3c2C)cc1` the figure was 6.98%; with `COc1cc(NC(=O)c2cc3ccc4cccnc4c3[nH]2)cc(OC)c1OC`, -2.39%; with `Cc1ccc(NC(=O)c2nc(S(=O)(=O)Cc3cccc(C)c3)ncc2Cl)cc1`, -12.2%.
Still for that read-out and setting: next, `O=C(NCC(c1ccc2c(c1)OCO2)N1CCN(c2ccccc2)CC1)C(=O)Nc1ccccc1F` (stereo not given): 2.29%; `Cn1c(SCC(=O)N2CCCc3ccccc32)nc2ccccc2c1=O`: 2.28%; `CCOC(=O)c1ccc(NC(=O)CC2C(=O)N(c3cccc(OC)c3)C(=O)N2C2CCCCC2)cc1` (stereo not given): 0.959%.
On the same count and under the same terms, next, `CCOC(=O)c1cc(-c2ccccc2)n(-c2cccc(C(=O)Nc3cc(OC)cc(OC)c3)c2)c1C`: -2.09%; `COc1ccc(Cl)cc1S(=O)(=O)N1CCC(c2ccncc2)CC1`: 3.97%; `COC(=O)c1ccccc1NC(=O)c1ccc(COc2ccccc2Cl)o1`: -1.37%.
As for `COc1ccc(-c2nc3sc(CCNC(=O)C(C)(C)C)c(C)n3n2)cc1`, the “activity, negative = active” value was 5.15%.
Still for that read-out and setting: next, `Cc1ccc(CNC(=O)CCc2c(C)nn(-c3ccc(N4CCCC4)nn3)c2C)cc1`: -1.13%.
As to `O=c1c2cccnc2n(Cc2cccc(F)c2)c(=O)n1Cc1ccccc1Cl`, the “activity, negative = active” value is 4.14%.
Still for that read-out and setting: next, `Cc1ccc(CSCC(=O)N(C)CC(=O)Nc2cccc(F)c2)cc1`: 7.18%.
On the same count and under the same terms, with `CCc1nn(CC(=O)N2CCN(c3ccc(Cl)cc3)CC2)c(=O)c2cc3occc3n12` the figure was 0.0492%; with `CCCN1CCN(CCCNC(=O)Cn2nc(CC)n3c(cc4occc43)c2=O)CC1`, 2.13%; with `Fc1ccc(-c2nn(-c3ccccc3Cl)c3c2cnc2ccccc23)cc1`, 3.9%.
The same measure, in the same setting: next, `CCC1CN(S(=O)(=O)c2cc(-c3cc(C)no3)ccc2C)c2cc(C)ccc2O1` (stereo not given): -2.18%.
As to `Cc1ccccc1C1CC(c2cccs2)=NN1S(C)(=O)=O` (stereo not given), the Potency is 17.8 µM (active).
Consider `CCOc1ccccc1N(C)C(=O)c1cc2c(s1)-c1ccccc1OC2`, for which the “activity, negative = active” value is -6.36%.
On the same count and under the same terms, with `COc1ccc(CNC(=O)c2cc3cccc(OC)c3oc2=O)cc1` the figure was 0.834%.
With `O=C(NCc1ccccc1)c1ccc2c(c1)nc1n2CCCCC1`, the “activity, negative = active” value was 0.601%.
For the compound `Cc1ccc(C(=O)C(=S)N2CCOCC2)cc1`, the “activity, negative = active” value is -8.6%.
Still for that read-out and setting: next, `CC(C)c1ccc(C2CC(=O)N3CN(C4CCCCC4)CSC3=C2C#N)cc1` (stereo not given): 1.95%; `Cc1oc2ncnc(N3CCCCC3)c2c1C(=O)N1CCN(c2cccc(Cl)c2)CC1`: 1.49%.
For `COC(=O)c1cnc(Nc2cc(C)ccc2OC)c2ccccc12`, the Potency is 31.6 µM (active).
Consider `Cc1nnc(NCc2ccccc2)c2c1nnn2Cc1ccc(F)cc1`, for which the “activity, negative = active” value was 2.27%.
Turning to `Cc1cc(C)cc(NC(=O)CSc2nc(=O)n(CCN3CCOCC3)c3c2CCC3)c1`, the “activity, negative = active” value was 1.36%.
